Data as given in publication PMC5540273 (PLoS ONE, 2017).

Assays:
Details in all cases: concentration: 1 μM, replicates: in singlicate; n = 1
CAMKK1 = test system: CAMKK1
CAMKK2 = test system: CAMKK2
CASK = test system: CASK
CDC2L1 = test system: T1, CDC2L1
T1 construct: gene CDK11B

CDC2L2 = test system: CDC2L2
CDC2L5 = test system: T2, CDC2L5
T2 construct: gene CDK13

CDK11 = test system: T3, CDK11
T3 construct: gene CDK19

CDK2 = test system: CDK2
CDK3 = test system: CDK3
CDK4-cyclinD1 = test system: CDK4-cyclinD1
CDK4-cyclinD3 = test system: CDK4-cyclinD3
CDK4 = test system: CDK4
CDK5 = test system: CDK5
CDK7 = test system: CDK7
CDK8 = test system: CDK8
CDK9 = test system: CDK9
CDKL1 = test system: CDKL1
CDKL2 = test system: CDKL2
CDKL3 = test system: CDKL3
CDKL5 = test system: CDKL5
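Also: KINOMEscan kinase panel screen.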

Row | SMILES | %Inh (CAMKK1) | %Inh (CAMKK2) | %Inh (CASK) | %Inh (CDC2L1) | %Inh (CDC2L2) | %Inh (CDC2L5) | %Inh (CDK11) | %Inh (CDK2) | %Inh (CDK3) | %Inh (CDK4-cyclinD1) | %Inh (CDK4-cyclinD3) | %Inh (CDK4) | %Inh (CDK5) | %Inh (CDK7) | %Inh (CDK8) | %Inh (CDK9) | %Inh (CDKL1) | %Inh (CDKL2) | %Inh (CDKL3) | %Inh (CDKL5)
1 | CSc1ccc(-c2cc3ncnc(SCC(=O)O)c3s2)cc1 | 44% | 45% | 0% | 7% | 0% | 0% | 0% | 0% | 40% | 0% | 0% | 0% | 22% | 25% | 0% | 33% | 4% | 0% | 0% | 0%
2 | Cc1cccc(-c2nc(-c3ccc(S(C)(=O)=O)cc3)sc2-c2ccncc2)c1 | 4% | 5% | 0% | 0% | 0% | 9% | 0% | 14% | 3% | 0% | 19% | 0% | 12% | 25% | 9% | 0% | 0% | 4% | 0% | 7%
3 | CNc1ncnc2[nH]ncc12 [SKF-18355] | 0% | 0% | 22% | 0% | 0% | 0% | 0% | 0% | 12% | 0% | 0% | 17% | 0% | 0% | 0% | 0% | 8% | 30% | 19% | 3%
4 | CCCCCc1nc2c(N)ncnc2n1CCCCC [SKF-97255] | 0% | 0% | 25% | 0% | 0% | 0% | 10% | 0% | 9% | 0% | 0% | 13% | 0% | 2% | 8% | 0% | 26% | 0% | 16% | 7%
5 | CN(C1=C(c2ccccc2)C(=O)NC1=O)c1ccccc1 [SB-334860] | 0% | 16% | 17% | 0% | 14% | 0% | 8% | 5% | 8% | 0% | 9% | 5% | 6% | 15% | 4% | 9% | 6% | 0% | 0% | 8%
6 | Cc1cccc(-c2nc(Nc3ccc4ncsc4c3)c3ccccc3n2)n1 [GW867588] | 0% | 20% | 1% | 0% | 13% | 0% | 0% | 9% | 6% | 0% | 0% | 7% | 0% | 17% | 43% | 3% | 1% | 0% | 1% | 0%
7 | COc1cc2c(cc1OC[C@@H](O)CO)ncc1c3ccc(C#N)cc3[nH]c21 | 60% | 22% | 0% | 0% | 0% | 0% | 20% | 0% | 19% | 0% | 0% | 4% | 17% | 99.5% | 15% | 0% | 12% | 0% | 8% | 0%
8 | COc1cc2c(cc1OCCN1CCN(C)CC1)ncc1c3ccc(C#N)cc3[nH]c21 | 86% | 70% | 8% | 7% | 7% | 0% | 0% | 2% | 0% | 0% | 0% | 0% | 9% | 99.7% | 3% | 14% | 32% | 6% | 0% | 0%
9 | Fc1ccc(-c2ncn(CCCN3CCOCC3)c2-c2ccccn2)cc1 [SB-211742] | 16% | 19% | 0% | 1% | 0% | 21% | 0% | 0% | 43% | 22% | 0% | 0% | 0% | 0% | 29% | 0% | 40% | 49% | 4% | 5%
10 | NS(=O)(=O)c1cccc(-c2ccc3ncc(N4CCOCC4)nc3c2)c1 [GSK1535721] | 11% | 12% | 1% | 6% | 34% | 0% | 7% | 0% | 0% | 0% | 0% | 12% | 0% | 20% | 31% | 3% | 15% | 0% | 0% | 0%
11 | O=C(NCCNc1ccnc(Nc2ccc(F)cc2)n1)c1cc2ccccc2s1 [GSK1379874] | 5% | 0% | 1% | 0% | 8% | 0% | 0% | 0% | 0% | 0% | 0% | 0% | 0% | 0% | 38% | 0% | 8% | 5% | 0% | 0%
12 | Cc1nnc(-c2ccc(C)c(-c3ccc(C(=O)Nc4ccc(NS(C)(=O)=O)cc4)cc3)c2)o1 [GW702865] | 0% | 0% | 23% | 0% | 8% | 0% | 0% | 0% | 1% | 36% | 0% | 0% | 0% | 0% | 28% | 0% | 5% | 18% | 0% | 0%
13 | CC(C)Oc1ccc2c(-c3ccnc(Nc4ccc(N5CCN(C)CC5)cc4)n3)cnn2n1 [GW696155] | 40% | 44% | 23% | 63% | 51% | 0% | 19% | 0% | 17% | 94.4% | 97.8% | 58% | 0% | 99.8% | 8% | 21% | 34% | 99.6% | 92% | 43%
14 | O=C1NC(=O)C(N2CCc3ccccc32)=C1c1cccc(Cl)c1 [SB-408010] | 7% | 0% | 0% | 0% | 5% | 0% | 0% | 0% | 0% | 0% | 0% | 0% | 7% | 9% | 0% | 0% | 0% | 11% | 0% | 0%
15 | CC(C)(C)n1cnc2c(N)ncnc21 [SKF-97359] | 0% | 0% | 0% | 0% | 0% | 0% | 0% | 0% | 0% | 21% | 0% | 0% | 0% | 0% | 66% | 0% | 0% | 28% | 0% | 0%
